Source: PubChem BioAssay AID1835 (Johns Hopkins Ion Channel Center, 2009)
The whole screen tested about 2,400 compounds, of which about 750 (31%) were called active. The list shows a part of the results. Unmarked numbers belong to inactive results.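 Rule for the calls: active = median signal gain over dofetilide-blocked control wells reaching their mean plus 3 SD, so readout 1 at least 0; inactive = the rest.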

Biological target: Voltage-gated inwardly rectifying potassium channel KCNH2 (Homo sapiens) (UniProt Q12809)
Sequence (Q12809 whole entry, looked up): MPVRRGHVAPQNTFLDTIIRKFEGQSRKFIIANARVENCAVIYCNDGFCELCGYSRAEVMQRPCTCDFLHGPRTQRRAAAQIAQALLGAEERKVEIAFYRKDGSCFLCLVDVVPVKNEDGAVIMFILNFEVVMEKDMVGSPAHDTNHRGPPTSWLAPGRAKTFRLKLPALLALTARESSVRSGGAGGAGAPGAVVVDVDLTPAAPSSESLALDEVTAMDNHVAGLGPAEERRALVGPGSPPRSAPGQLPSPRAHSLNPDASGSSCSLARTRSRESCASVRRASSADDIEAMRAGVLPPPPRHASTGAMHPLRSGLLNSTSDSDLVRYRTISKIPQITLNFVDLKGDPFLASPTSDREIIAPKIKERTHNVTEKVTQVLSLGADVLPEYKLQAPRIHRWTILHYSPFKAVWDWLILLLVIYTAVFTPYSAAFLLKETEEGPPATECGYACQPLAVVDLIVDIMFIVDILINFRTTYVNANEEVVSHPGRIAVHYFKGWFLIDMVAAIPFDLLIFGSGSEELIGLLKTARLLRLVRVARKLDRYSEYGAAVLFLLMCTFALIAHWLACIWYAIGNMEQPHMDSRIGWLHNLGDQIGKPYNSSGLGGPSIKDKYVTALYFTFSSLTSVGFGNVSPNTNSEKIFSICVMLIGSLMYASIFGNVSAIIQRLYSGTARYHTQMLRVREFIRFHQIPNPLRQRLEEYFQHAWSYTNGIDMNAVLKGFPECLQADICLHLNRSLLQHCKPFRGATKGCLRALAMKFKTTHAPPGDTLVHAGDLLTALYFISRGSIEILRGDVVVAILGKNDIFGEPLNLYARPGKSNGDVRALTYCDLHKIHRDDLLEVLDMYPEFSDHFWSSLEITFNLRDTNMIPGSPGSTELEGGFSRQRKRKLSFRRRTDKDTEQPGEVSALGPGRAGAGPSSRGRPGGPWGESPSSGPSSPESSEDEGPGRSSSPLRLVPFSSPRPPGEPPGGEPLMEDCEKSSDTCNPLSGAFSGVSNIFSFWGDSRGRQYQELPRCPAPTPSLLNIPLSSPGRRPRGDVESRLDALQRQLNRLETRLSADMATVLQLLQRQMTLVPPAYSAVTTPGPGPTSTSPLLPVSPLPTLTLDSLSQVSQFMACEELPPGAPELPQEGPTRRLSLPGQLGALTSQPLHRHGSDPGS
Experiment: hERG protection against dofetilide inhibition, confirmation, cell-based, thallium flux, duplicate retest, dofetilide IC70 (AID 1835)
Conditions: hERG cell line, FluxOR thallium flux, dofetilide-blocked; at 10 µM; hits give high values

Row | Structure (SMILES) | activity increase over dofetilide control, less the hit threshold
1 | CC(C)(C)c1csc(NC(=O)C2=COCCO2)n1 | -17%
2 | CCC(C)(C(=O)NC1CCCC1)N(Cc1ccco1)C(=O)c1ccccn1 (configuration not stated) | -13%
3 | O=C(CCc1nc(-c2ccccc2)no1)N1CCCC1 | -20%
4 | ON/C=N/C(=S)Nc1ncc(C(F)(F)F)cc1Cl | 22% (active)
5 | Oc1ccc(/C=N/Nc2nccnc2Cl)c(O)c1 | 8% (active)
6 | Cc1[nH]n(-c2ccc(F)cc2)c(=O)c1/C=N/c1sc2c(c1C#N)CCCC2 | 41% (active)
7 | COc1ccc2nc(N3CCCCC3)c(/C=C3\SC(=S)NC3=O)cc2c1 | 3% (active)
8 | COc1ccc(C(=O)Nc2ccc(-n3nncc3C(C)(C)C)cc2)cc1 | -4%
9 | CC(=O)c1n[nH]nc1NC(=O)c1ccccc1 | -1%
10 | O=C(CN1C(=O)c2cccc3cccc1c23)Nc1cccnc1 | -17%
11 | COc1ccc(C(=O)N2CCN(Cc3ccc4c(c3)OCO4)CC2)cc1[N+](=O)[O-] | -7%
12 | C/C(=N\NC(N)=S)c1ccncc1 | -3%
13 | O=c1c2ccccc2[nH]c(=S)n1CCC1=CCCCC1 | 11% (active)
14 | NC(=O)c1nsc(C(=O)N(CC(=O)NCc2ccccc2)c2ccc(F)cc2)c1N | -22%
15 | Cc1sc2ncnc(SCC(=O)c3ccc(O)cc3O)c2c1C | 2% (active)
16 | Cc1cc(C)n(-c2nc3sc4c(c3c(=O)[nH]2)CCCC4)n1 | -10%
17 | Cc1ccc(CNC(=O)C2=CCN(S(=O)(=O)c3ccc(C)cc3)CC2)cc1 | -24%
18 | CCCn1c(O)c(N=NC(=O)c2ccco2)c2ccccc21 | 17% (active)
19 | CC(C)(C)NC(=O)C(=O)NNC(=O)COc1ccc(Br)cc1 | 33% (active)
20 | S=c1[nH]cc(Cc2ccccc2)s1 | -5%
21 | O=C(O)CC1S/C(=N/N=C/c2ccc(-c3ccccc3[N+](=O)[O-])o2)NC1=O (configuration not stated) | -22%
22 | CCN(CC(=O)Nc1c(F)cccc1F)C(=O)c1ccc(Cl)c(S(=O)(=O)N2CCCCC2)c1 | -19%
23 | COc1ccc(-c2cc(C(F)(F)F)nc(N3CCCCC3)n2)cc1OC | -19%
24 | Fc1cccc(C2NN=C(c3ccccc3)S2)c1 (configuration not stated) | -12%
25 | Cc1ccc2[nH]c(=O)c(C(c3nnnn3C3CCCC3)N3CCCc4ccccc43)cc2c1 (configuration not stated) | -4%
26 | CCCCOC(=O)c1ccc(NC(=S)NC(=O)c2c(Br)c(C)nn2C)cc1 | 38% (active)

Row | Structure (SMILES) | activity increase over dofetilide control, less the hit threshold
27 | O=C(NC(=S)NC1CCCc2ccccc21)c1ccco1 (configuration not stated) | 13% (active)
28 | O=C(NC(=S)N1CCN(c2c(Cl)cccc2[N+](=O)[O-])CC1)c1cccs1 | 2% (active)
29 | Cc1ccc(OCC(=O)NC(=S)Nc2ccc(Br)cn2)cc1C | -13%
30 | CC(=O)c1cccc(NC(=O)NCc2cccs2)c1 | -23%
31 | Cc1ccc(C(=O)NNC(=S)NC(=O)c2ccccc2)cc1 | -40%
32 | O=C1c2ccccc2NC(c2ccc(Br)s2)N1O (configuration not stated) | 41% (active)
33 | CCOC(=O)C1CCN(C(=O)CCS(=O)(=O)c2ccc3c(c2)CCN3C(=O)CC)CC1 | -17%
34 | Cc1cccc(N(C(=O)c2csnn2)C(C(=O)NCc2ccccc2)c2ccncc2)c1 (configuration not stated) | -11%
35 | O=c1[nH]c(=O)n(CCc2ccc(F)cc2)c(O)c1C=NCc1ccc2c(c1)OCO2 | -26%
36 | CC(=O)c1ccc(N2CCN(C(=O)Cc3ccccc3)CC2)c(F)c1 | -15%
37 | CCOc1cccc(Nc2cc3n(c(=O)n2)CCc2cc(OC)c(OC)cc2-3)c1 | -22%
38 | O=C(NCc1ccccc1)C(=O)Nc1nc(C23CC4CC(CC(C4)C2)C3)cs1 | 18% (active)
39 | Cc1cccc(/C=N/Nc2ccc3ccccc3n2)c1 | -3%
40 | O=C(CCc1ccccc1Cl)Nc1ccc(S(=O)(=O)N2CCOCC2)cc1 | -6%
41 | O=C1c2ccccc2C(=O)N1Cc1ccco1 | -8%
42 | O=[N+]([O-])c1cc(F)c2cccnc2c1O | -6%
43 | CCOC(=O)C1=C(c2ccccc2)NC(=O)NC1c1ccc(O)c(Cl)c1 (configuration not stated) | 5% (active)
44 | CCN(CC)C(=S)NC(=O)c1ccc(Cl)cc1Cl | 11% (active)
45 | CN(C)/C(=N\S(=O)(=O)c1ccccc1)c1ccc(F)cc1 | -9%
46 | Cc1ccc(-c2onc3ccc(Cl)cc23)cc1 | 0%
47 | O=c1c2cc(Br)ccc2nc(-c2cccc(C(F)(F)F)c2)n1O | 115% (active)
48 | Cc1nn(CCC(=O)NNC(=S)Nc2ccc(F)cc2)c(C)c1[N+](=O)[O-] | -24%
49 | COc1ccc(C(=O)CC(=O)C(=O)Nc2ccc(C)c(C)c2)cc1 | -3%
50 | CCc1cccc2c1NC(=O)C2(O)CC(=O)c1cccs1 (configuration not stated) | -11%
51 | COc1ccc(S(=O)(=O)c2snnc2C)cc1 | -2%
52 | O=C(NC(=S)Nc1ccc(N2CCCCC2)c(Cl)c1)c1cccs1 | 23% (active)
